The record followed here is PubChem BioAssay (Tox21).

Results filed as inconclusive are left out. Where a call stands in place of a potency, no number is given. Activity calls are given as the source filed them. Calls come from the whole dose curve; as a rule, active = well fitted cell-killing curve with a large enough effect in the repeat runs; inconclusive = weak or mixed curves; inactive = flat fitted curve, though single readings scatter.

The test in a line: qHTS assay to identify small molecule antagonists of the TGF-beta/Smad signaling pathway - cell viability counter screen (AID 1346824). Note: nearly all actives have a fitted effect of over 50% in size. To be noted: SBE-bla HEK293T viability, CellTiter-Glo luminescence; series mostly up to 76.8 µM; viability change, negative = cytotoxic: at the top concentration. The source says:
U.S. Tox21 Program National Center for Advancing Translational Sciences [NCATS] NIH Chemical Genomics Center [NCGC] U.S. Environmental Protection Agency [EPA] National Institutes of Environmental Health Sciences [NIEHS] National Toxicology Program [NTP] U.S. Food and Drug Administration [FDA] Tox21 Assay Overview: Transforming growth factor beta (TGF-beta) superfamily consists of a large number of structurally related dimeric proteins that act as hormones or local mediators in regulating a wide range of biological functions. This superfamily includes TGF-betas themselves, the bone morphogenetic proteins (BMPs) and the activins. These ligands induce oligomerization of serine/threonine receptor kinases and phosphorylate the cytoplasmic signaling molecules of Smad protein family. CellSensor SBE-bla HEK 293T cell line (Life Technologies, Carlsbad, CA), responsive to TGF-beta was used to screen Tox21 10K compound library for identification of agonists/antagonists of the Smad signaling pathway. This cell line contains a beta-lactamase reporter gene under control of the Smad binding element (SBE) stably integrated into HEK 293T cells. Also cytotoxicity of the compounds was tested in parallel by measuring the cell viability using CellTiter-Glo assay system in the same wells.
Tox21 Assay Protocol Summary: SBE-bla HEK 293T cells were dispensed at 4,000/well in 5 uL of assay medium into black wall/clear-bottom 1536-well plates using a Multidrop Combi (ThermoFisher Scientific, Waltham, MA) dispenser. After the assay plates were incubated at 37 C and 5% CO2 for an overnight, 23 nL of compounds dissolved in DMSO, positive controls or DMSO only was transferred to the assay plate by a Pintool station (Kalypsys, San Diego, CA). Compound transfer was followed by the addition of 1 uL of 0.25 ng/mL TGF-beta1 or assay buffer using two separate tips of Flying Reagent Dispenser (FRD, Aurora Discovery, San Diego, CA). The assay plates were incubated at 37 C and 5% CO2 for 5 hr. One uL of LiveBLAzer B/G FRET substrate (Life Technologies) was added using a Flying Reagent Dispenser (FRD, Aurora Discovery, San Diego, CA) and the plates were incubated at room temperature for 2 hr. Fluorescence intensity (405 nm excitation, 460 nm and 530 nm emissions) was measured using an Envision plate reader (PerkinElmer, Shelton, CT). For cytotoxicity read, 4 uL of CellTiter-Glo reagent (Promega Corporation, Madison, WI) was added to each well of the assay plates using FRD. After 30 min incubation at room temperature, the luminescence intensity was measured using ViewLux plate reader (PerkinElmer).
For `C1CN2CCN1CC2`, the Potency result is “inactive”.
Same read-out and setting: the result for `Cc1ccccc1O` reads “inactive”; that for `CCCCOC(=O)c1ccccc1C(=O)OCCCC`, “inactive”; that for `CCCCCOC(=O)c1ccccc1C(=O)OCCCCC`, “inactive”.
The same measure, in the same setting: the result for `CCc1cccc(C)c1N(C(=O)CCl)C(C)COC` (stereo not given) reads “inactive”; that for `Cc1ccc(N)cc1N`, “inactive”; that for `CN1C(=O)CN=C(c2ccccc2)c2cc(Cl)ccc21`, “inactive”.
Same read-out and setting: the result for `C=CCO` reads “inactive”.
For the compound `CCCN(CCC)N=O`, the Potency entry is “inactive”.
For `CC(C)N1C(=O)c2ccccc2NS1(=O)=O`, the Potency entry is “inactive”.
The same measure, in the same setting: the entry for `Cc1ccc(N)cc1Cl` is “inactive”; for `CCN(CC)c1ccccc1` it is “inactive”; for `Clc1ccc(Cl)cc1` it is “inactive”.
The same measure, in the same setting: the entry for `c1ccc2c(c1)oc1ccccc12` is “inactive”; for `CC(C)OC(=O)Nc1cccc(Cl)c1` it is “inactive”.
On the same count and under the same terms, the result for `CN(N=O)c1ccccc1` reads “inactive”; that for `CCCCCCCCCCCC#N`, “inactive”; that for `CC(C)(Cl)Cl`, “inactive”.
Regarding `Nc1ccc(Br)cc1`, the Potency entry is “inactive”.
Still for that read-out and setting: the result for `CCCCN(CCCC)SN(C)C(=O)Oc1cccc2c1OC(C)(C)C2` reads “inactive”.
Still for that read-out and setting: the result for `Cc1cc(-c2cc(C)c(N)c(C)c2)cc(C)c1N` reads “inactive”; that for `O=C1CCCN1`, “inactive”; that for `O=c1[nH]c2ccccc2c(=O)o1`, “inactive”.
Regarding `CC(=O)C=C(C)C`, the “viability change, negative = cytotoxic” value was 5.18% (inactive).
`O=S(=O)(c1ccc(Cl)cc1)c1cc(Cl)c(Cl)cc1Cl`: the Potency result is “inactive”.
`O=c1n(Cl)c(=O)n(Cl)c(=O)n1Cl`: the “viability change, negative = cytotoxic” value is -4.05% [at 35.3 µM] (inactive).
Consider `O=C(O)c1ccccn1`, for which the Potency entry was “inactive”.
For `COC(=O)c1ccccc1N`, the Potency result is “inactive”.
Still for that read-out and setting: the entry for `Cc1cccc([N+](=O)[O-])c1` is “inactive”; for `CC(Br)C(=O)O` (stereo not given) it is “inactive”.
Same read-out and setting: the entry for `O=[N+]([O-])c1ccc([As](=O)(O)O)cc1` is “inactive”; for `CCCCN(CC)C(=O)SCCC` it is “inactive”; for `CN(C)N=O` it is “inactive”.
Still for that read-out and setting: the result for `CN=C=S` reads “inactive”; that for `C=CC(N)=O`, “inactive”.
For `CC(C)NC(=O)N1CC(=O)N(c2cc(Cl)cc(Cl)c2)C1=O`, the Potency entry was “inactive”.
Same read-out and setting: the entry for `Clc1cccc(Cl)c1Cl` is “inactive”; for `[O-][Cl+2]([O-])O` it is “inactive”.
The same measure, in the same setting: the result for `CC1OC(C)OC(C)O1` (stereo not given) reads “inactive”.
Same read-out and setting: the entry for `Cc1ccc([N+](=O)[O-])cc1C` is “inactive”.
